A selection: hits, their analogues and other compounds. The true share with any hit is near 1.3%.
NTR1 ag – agonists of human neurotensin receptor NTR1; NTR1-U2OS beta-arrestin-GFP spot imaging, agonist mode; activation, % at 20 µM; 0.17% of 330,000 active; AID 493036;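 active means activation at or above 40% of the spot to cytoplasm intensity ratio, with at least 20 cells analyzed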;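 further: 0% = DMSO without peptide and 100% = 100 nM NTR1 peptide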
VLA-4 inh – inhibition in a human VLA-4 binding assay | VLA-4 expressing cells, ligand binding flow cytometry | inhibition, % (about 7 µM as worked out from the volumes in the protocol) | 0.2% of 330,000 active; in the data active means inhibition above about 50%
Target sequence (P13612 whole entry, looked up): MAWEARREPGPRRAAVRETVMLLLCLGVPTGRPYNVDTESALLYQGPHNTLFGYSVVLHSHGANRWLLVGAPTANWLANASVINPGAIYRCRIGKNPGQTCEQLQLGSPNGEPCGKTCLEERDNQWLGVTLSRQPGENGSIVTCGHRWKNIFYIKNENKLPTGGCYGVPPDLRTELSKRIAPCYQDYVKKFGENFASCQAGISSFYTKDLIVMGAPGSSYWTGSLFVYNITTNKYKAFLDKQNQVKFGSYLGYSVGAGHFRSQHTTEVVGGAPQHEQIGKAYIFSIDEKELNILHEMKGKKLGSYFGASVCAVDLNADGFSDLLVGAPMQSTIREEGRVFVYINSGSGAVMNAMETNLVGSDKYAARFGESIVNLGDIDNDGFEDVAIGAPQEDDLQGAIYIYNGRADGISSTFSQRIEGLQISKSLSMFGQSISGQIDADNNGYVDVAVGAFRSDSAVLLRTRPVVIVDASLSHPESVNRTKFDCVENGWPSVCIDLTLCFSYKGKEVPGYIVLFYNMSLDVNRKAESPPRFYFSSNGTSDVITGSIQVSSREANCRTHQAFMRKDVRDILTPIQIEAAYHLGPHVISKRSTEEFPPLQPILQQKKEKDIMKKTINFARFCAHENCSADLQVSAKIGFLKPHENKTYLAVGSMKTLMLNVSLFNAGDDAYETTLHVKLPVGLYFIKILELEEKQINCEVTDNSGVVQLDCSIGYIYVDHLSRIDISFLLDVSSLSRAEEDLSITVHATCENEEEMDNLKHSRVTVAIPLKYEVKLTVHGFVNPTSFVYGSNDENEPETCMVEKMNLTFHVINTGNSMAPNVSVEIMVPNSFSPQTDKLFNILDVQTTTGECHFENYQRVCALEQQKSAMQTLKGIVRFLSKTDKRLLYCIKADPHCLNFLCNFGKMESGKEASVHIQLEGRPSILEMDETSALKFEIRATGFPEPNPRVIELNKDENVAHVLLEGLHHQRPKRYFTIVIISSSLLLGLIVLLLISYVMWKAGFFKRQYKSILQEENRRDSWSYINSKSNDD
GRK2 aptamer HTS – human GRK2 inhibition via aptamer displacement; inhibition of aptamer binding, % at 10 µM; bead flow cytometry, FAM-aptamer displacement from GRK2; P25098; 0.59% of 330,000 active;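 active means inhibition of aptamer binding above 40%, roughly 3 SD of noise, on plates passing a quality check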;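 further: median bead fluorescence of bound FAM aptamer so fluorescent compounds give negative values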
Bfl-1 A1 inh – inhibitors of the anti-apoptotic protein A1, read as caspase activation | MEF A1-2A-BIM cells, Caspase-Glo 3/7 luminescence, 3 h; percent of clofoctol response, vehicle zero | caspase activation, % (test concentration not listed) | 0.066% of 330,000 active | AID 2462;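 active means over half of replicate activation scores above 10%, or exactly half above 10 with the replicate mean above 10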
B2AR ag – human beta-2 adrenergic receptor agonism by FAP | 0.43% of 340,000 active | P07550 | Am2.2-beta2AR cells, FAP receptor internalization, flow cytometry | response, % (test concentration not listed);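 active means response above a set limit, near 3 SD of response in nonfluorescent compounds, cut at about 42% in these data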
Starred values were filed as active, the others as inactive; ? = inconclusive; / = no result given.

SMILES	NTR1 ag	VLA-4 inh	GRK2 aptamer HTS	Bfl-1 A1 inh	B2AR ag
NS(=O)(=O)c1ccc(N/C=C\C(=O)c2ccc3ccccc3c2)cc1	1	6	49*	-1	0
COc1cc(NC(=O)N[C@@H](Cc2c[nH]c3ccccc23)C(=O)O)c(C(=O)O)cc1OC	-1	8	0	2	-2
O=CN1CCN(c2c([N+](=O)[O-])c(=O)oc3ccccc23)CC1	0	20	0	-1	19
COCCCn1c(SCc2ccccc2)nc2cc(OC)c(OC)cc2c1=N	19	13	1	1	11
CC1C(=O)N2CCCc3cc(S(=O)(=O)N(C)CCC#N)cc1c32 (stereo unspecified)	0	-3	3	1	2
O=C(O)c1cccc(-n2cccc2/C=C\[N+](=O)[O-])c1	2	-8	18	0	-2
CC(=O)NS(=O)(=O)c1ccc(NC(=O)c2ccc3c(c2)OCO3)cc1	0	/	/	/	-6
O=C(/C=C/Nc1ccc([N+](=O)[O-])cc1)c1ccc(Br)cc1	1	8	46*	0	-2
CCn1c(=O)c([N+](=O)[O-])c(Cl)c2ccccc21	32	40	2	?	77*
O=C(NC1CCCC1)C(c1ccncc1)N(C(=O)c1csnn1)c1ccccc1F (stereo unspecified)	1	0	3	0	-3
CCOC(=O)/C(C#N)=N/Nc1ccc(S(=O)(=O)N2CCc3ccccc32)cc1	2	37	82*	0	15
COC(=O)C(C)Oc1cc(OC(C)C(=O)OC)c2c(-c3ccccc3)cc(=O)oc2c1 (stereo unspecified)	9	5	4	5.3*	6
CCN(CC(=O)NCc1cccs1)C(=O)c1ccc(-c2ccc(F)cc2)o1	-1	20	2	-2	-5
COCCOC(=O)c1[nH]c2c(c1C)C(=O)CC(c1cccs1)C2 (stereo unspecified)	/	/	/	/	15
Cc1ccc2[nH]c3c(c2c1)CCCC3NC(=O)CCl (stereo unspecified)	2	10	3	5.3*	-5
CC(C)CC(=O)/C=C/n1c(=S)oc2ccccc21	/	4	1	0	49*
O=C(C[C@H]1C[C@H](C(=O)N2CCOCC2)[C@@]2(CCC3CCCC3)c3[nH]c4ccc(Cl)cc4c3CCN2C1=O)NCC12CC3CC(CC(C3)C1)C2	1	/	2	/	1
CCCCCCCCCC(=O)O	0	21	1	/	1
COc1cc2c(cc1OC)C(c1ccc(-c3ccccc3Cl)o1)=NCC2	58*	/	1	0	-2
CCOc1cc(/C=C2/C(=N)N3C=CSC3=NC2=O)ccc1OCCCOc1ccccc1C	6	-14	0	41*	4
C=C(C)COc1ccc2c(C)c(CC(=O)N3C[C@H]4C[C@@H](C3)c3cccc(=O)n3C4)c(=O)oc2c1C	4	7	0	1	2
O=C(Nc1ccc(C(F)(F)F)cc1)C1CCCCN1S(=O)(=O)c1ccccc1 (stereo unspecified)	4	14	0	/	5
CCOC(=O)/C(=C\c1ccc(Cl)cc1)c1nc2sc(C)c(C)c2c(=O)[nH]1	33	17	0	2	51*
CS(=O)(=O)c1sc2nc(-c3cccs3)cc(-c3ccccc3)c2c1N	2	-10	4	-1	43*
O=[N+]([O-])c1ccc(S(=O)Cc2ccccc2)c([N+](=O)[O-])c1 (stereo unspecified)	/	/	/	/	49*
SMILES	NTR1 ag	VLA-4 inh	GRK2 aptamer HTS	Bfl-1 A1 inh	B2AR ag
Cc1ccc(-c2nn(-c3ccccc3)cc2C(=O)N2CCN(c3ccccn3)CC2)cc1	7	-4	1	1	-20
CCC(=O)Oc1ccc2c(C)cc(=O)oc2c1C(=O)c1ccccc1	/	23	0	0	-8
COC/C=C/C1=CC2=CC(=O)C(C)(O)C(=O)C2=CO1 (stereo unspecified)	-3	-9	87*	0	/
COc1ccc(-c2cc3ccccc3oc2=O)cc1NC(=S)NC(=O)c1ccc2c(c1)OCCO2	7	-172	0	26*	42*
COc1ccc(-c2cc(-c3ccccc3)c(C#N)c(S(C)=O)n2)cc1 (stereo unspecified)	9	23	0	0	44*
COc1ccccc1-c1ccc(/C=C2/C=C(C)OC2=O)o1	4	-2	0	1	14
COC(=O)C(C(=O)OC)C(CC(=O)c1ccc(Br)cc1)c1ccccc1 (stereo unspecified)	/	/	/	/	12
C#CCOCCOCCOCCNc1nc(N2CCN(C(=O)CCCCCCCCCCNC(=O)[C@H]([C@@H](C)CC)n3cc(CCCCCN)nn3)CC2)nc(N2CCN(C(=O)CCCCCCCCCCNC(=O)[C@@H]([C@H](C)CC)n3cc(CCCCCN)nn3)CC2)n1	5	-13	0	6.6*	/
Cc1cccc(NC(=O)COC(=O)c2nn(C)c(=O)c3ccccc23)c1C	1	1	1	-1	-4
CCNC(=O)/C(C#N)=C/c1c(N2CCOCC2)nc2ccccn2c1=O	2	-7	0	-1	47*

Screening data from PubChem BioAssay.
